Screens (PubChem)
Rows were chosen to be rich in hits. Some 7.1% of all compounds tested hit in one or more screens of this group.
SW480 rerep: A quantitative high throughput screen for small molecules that induce DNA re-replication in SW480 colon adenocarcinoma cells | SW480 DNA re-replication, Hoechst DNA content imaging, 48 h | Potency, µM (top dose mostly 46.1 µM), inactives show at the top dose re-replication activation, most hits filed as activators | 340,000 tested, 1.8% active | AID 624297, 2012; note: % of control where 0% means no effect; nearly all actives have a fitted effect of over 55% in size
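250 cells/well; 23 nL cpd via pin tool; 48 hr, 37 C, 5% CO2; Hoechst 40 min; imager read of total nuclear intensity, ex 405/em 500-530 nm.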
ELG1 genotox: qHTS screen for small molecules that induce genotoxicity in human embryonic kidney (HEK293T) cells expressing luciferase-tagged ELG1 | HEK293T ELG1-luciferase reporter, luminescence, 16 h | Potency, µM (doses to about 46 µM), without a hit: at the top dose activity change, positive = activation, actives largely listed as activators | 330,000 tested, 1.3% active; note: % of control where 0% means no effect; nearly all actives have a fitted effect of over 60% in size
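Luminescence read-out: rising ELG1-luciferase signal, reflecting elevated ELG1 protein under genetic stress, flags genotoxic compounds. Cells were treated for 16 hr at 37 °C before ONE-Glo detection.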
AT treatment: qHTS Assay for Identifying a Potential Treatment of Ataxia-Telangiectasia; F2112 A-T fibroblasts, KAP-1 phosphorylation AlphaLISA; neocarzinostatin DNA damage 30 min before lysis; AID 485349, 2010; 320,000 tested, 0.19% active; Potency, µM (top dose mostly 57.5 µM), inactives show at the top dose activation, hits mostly activators; note: % of control where 0% means no effect; nearly all actives have a fitted effect of over 45% in size
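hTERT-immortalized A-T patient fibroblasts (F2112), 500 cells/well in OPTI-MEM, 1% FBS, got compounds for 60 min, then NCS for 30 min at 37C. Lysates were then assayed for phospho-KAP-1 by AlphaLISA (anti-pKAP1 donor, anti-KAP1 acceptor beads), 6 hr at 25C.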
ELG1 DNA repair: qHTS screen for small molecules that inhibit ELG1-dependent DNA repair in human embryonic kidney (HEK293T) cells expressing luciferase-tagged ELG1; HEK293T ELG1-luciferase reporter, luminescence, 16 h; DNA damage induced by 5-fluorouridine; Potency, µM (titrated, usually from 46.1 µM), inactives show at the top dose activity change, negative = inhibition, usual class: inhibitors; 330,000 tested, 2.3% active; note: % is set by controls: 0 for no effect and ±100 for the full control effect; nearly all actives have a fitted effect of over 55% in size
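Overnight (16 hr) co-exposure of 2,000 cells/well to 5-fluorouridine and compound at 37 °C preceded detection. Luciferase was quantified via ONE-Glo luminescence; loss of signal denotes inhibition.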
p53 reactivation: qHTS assay for re-activators of p53 using a Luc reporter. H1299 p53-A138V BP100-luciferase reporter, luminescence, 24 h. Potency, µM (series often up to 92.2 µM), for inactives: top-dose activity change, positive = activation, hits mostly activators. 320,000 tested, 0.063% active. AID 504706, 2011; note: % of control where 0% means no effect; nearly all actives have a fitted effect of over 45% in size
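H1299 (p53-null), stable ts p53-A138V + BP100-Luc; 1000 cells/well, Opti-MEM/10% FBS; cpd 4 pt, 1:5; 24 h, 37 deg C, 5% CO2; detection reagent 10 min RT; luminescence.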
MCF10A rerep: A quantitative high throughput screen for small molecules that induce DNA re-replication in MCF 10a normal breast cells; MCF 10A DNA re-replication, Hoechst nuclear intensity, 48 h; Potency, µM (titrated, usually from 46.1 µM), inactives show top-dose activity, positive = re-replication, hits mostly activators; 350,000 tested, 2.9% active; note: % of control where 0% means no effect; nearly all actives have a fitted effect of over 50% in size
An asterisk follows results filed as active; u = inconclusive; x = not tested or not shown; [ ] = dose if it differs, or a comment. Calls come from the whole dose curve; as a rule, active = well fitted curve in the direction sought with a large enough effect; inconclusive = small, poorly fitted or top-dose-only effect, or another doubt; inactive = no such curve, though single readings can be large; an effect the other way counts as inactive or inconclusive. Potency is the fitted concentration of half-maximal effect.

SMILES	SW480 rerep	ELG1 genotox	AT treatment	ELG1 DNA repair	p53 reactivation	MCF10A rerep
COc1ccc2cc(CN(CC3CCCO3)C(=O)Nc3ccccc3OC)c(=O)[nH]c2c1 (configuration not stated)	14.6µM*	-3.2%	-4.4%	7.3µM*	-1.0%	18.4µM*
CSc1cccc(CNC(=O)C2CCC(=O)N(CC3CCCCC3)C2)c1 (configuration not stated)	-1.1%	-8.0%	-2.4%	-23.2%	-8.7%	14.0%
N#Cc1cc(C#N)c(SCC(=O)N2CC(=O)Nc3ccccc32)nc1N	-2.8%	-0.3%	-8.6%	11.6µM*	-9.7%	5.7%
CCNC1=C(Cl)C(=O)c2ccccc2C1=O	u	-7.9%	x	-14.3%	-2.2%	u
CCc1noc(C)c1C(=O)Nc1nc(-c2ccc(OC)c(OC)c2)cs1	u	-38.9%	-5.6%	u	-8.7%	20.9%
Cc1ccc(NC(=O)CN(C)CC(=O)Nc2c(C)cccc2C)c(Br)c1	-0.4%	-11.3%	11.4%	7.31µM*	-5.5%	0.1%
COc1cc(/C=N/Nc2ccc([N+](=O)[O-])cn2)cc(OC)c1O	16.4µM*	3.1%	-1.0%	-0.8%	10.1%	20.6µM*
Cc1ccc(C)c(S(=O)(=O)Nc2ccccc2C(=O)Nc2ccc(S(=O)(=O)Nc3ncccn3)cc2)c1	0.8%	1.0%	-1.4%	10.7%	7.8%	-3.0%
CC(OC(=O)c1cc(=O)c2cc(Cl)ccc2o1)C(=O)N1CCCC1 (configuration not stated)	-82.9%	-1.2%	4.8%	23.7%	7.6%	u
Cc1cc(NC(=O)c2ccccc2NS(=O)(=O)c2c(C)c(C)cc(C)c2C)no1	9.2µM*	-8.4%	x	-29.5%	-11.5%	11.6µM*
O=C1C(=Cc2cccs2)C(=O)c2ccccc21	-52.1%	10.4%	-4.3%	4.0%	9.3%	-12.7%
CCN(CC(=O)NC1CCS(=O)(=O)C1)S(=O)(=O)c1c(C)c(C)cc(C)c1C (configuration not stated)	-3.0%	-0.7%	0.1%	-13.0%	-2.6%	-3.8%
CC(C)(C)c1ccc(-n2ncc3c2CCCC3NC(=O)c2cnccn2)cc1 (configuration not stated)	u	u	-1.7%	u	-24.0%	18.7%
COC(=O)C1=C(C)N(C)C(C)=C(C(=O)OC)C1c1ccc(Cl)cc1	2.1%	13.0%	5.2%	u	0.2%	16.8%
CN(Cc1ccccc1)C(=O)c1ccc(NC(=O)C2CCCN(C(=O)OC(C)(C)C)C2)cc1 (configuration not stated)	1.3%	-8.5%	-1.4%	20.6µM*	0.9%	5.0%
COc1cc(/C=C2\CC(C(C)(C)C)C/C(=C\c3cc(OC)c(OC)c(OC)c3)C2=O)cc(OC)c1OC (configuration not stated)	7.31µM*	-12.3%	6.7%	u	-12.9%	3.26µM*
COc1cccc(C(=O)C2CCCN(C(=O)c3cccc(C#CC(C)(C)O)c3)C2)c1 (configuration not stated)	0.2%	-3.0%	6.1%	16.4µM*	-1.6%	-0.9%
N#CC1=C(N)C(C#N)(C#N)[C@H](c2ccoc2)[C@H]2CN(Cc3ccccc3)CC=C12	16.4µM*	3.6%	-2.6%	5.0%	25.7%	7.31µM*
N#C/C(=C(/O)c1ccc(C(=O)c2ccccc2)cc1)c1nc2ccccc2[nH]1	23.1µM*	1.6%	4.6%	-1.9%	-0.8%	22.3%
CN1CCN(c2ccc(-c3cc(O)c4ncccc4c3)cc2)CC1	x	x	-6.5%	x	x	x
COc1ccc2nc(C)cc(SCC(=O)N/N=C/c3ccc(O)cc3O)c2c1	u	11.5%	-9.1%	u	12.0%	6.51µM*
Cc1cccc(N2CCN(C(=O)c3cc4n(n3)C(C(F)(F)F)CC(c3ccco3)N4)CC2)c1C (configuration not stated)	20.3%	-24.1%	-2.9%	20.6µM*	-26.0%	u
O=C(c1ccc(CSc2nc3ccncc3[nH]2)cc1)N1CCN(c2cccc(Cl)c2)CC1	20.9%	-3.7%	-0.4%	25.9µM*	-11.4%	u
CN1CCC(=NNC(=O)CN(c2ccc([N+](=O)[O-])cc2)S(=O)(=O)c2ccccc2)CC1	4.3%	6.5%	2.6%	-7.3%	-2.5%	14.4%
OC(C#Cc1ccccn1)c1cccs1 (configuration not stated)	u	u	14.1µM*	u	-30.6%	u
SMILES	SW480 rerep	ELG1 genotox	AT treatment	ELG1 DNA repair	p53 reactivation	MCF10A rerep
Cc1ccc2c(c1)N(C(=O)CCC(=O)NCCN1CCOCC1)CCO2	3.8%	1.4%	-14.7%	4.8%	x	2.3%
COC(=O)[C@@]1(C)[C@H]2C(=O)N(C)C(=O)[C@H]2[C@H]2CN(C)C(=NC3CCCCC3)N21	-22.0%[9.22 µM]	4.8%	-14.0%	10.3%	0.9%	-2.3%
O=C(CCS(=O)(=O)Cc1ccccc1)Nc1ncc([N+](=O)[O-])s1	23.1µM*	u	-2.1%	-0.3%	6.8%	u
COc1ccc(Cl)cc1CC=NNC(=O)c1cccc(C)c1O	17.8%	x	x	x	x	1.0%
C=CCn1c2ccccc2c(=O)c2cc(C#Cc3cc(OC)cc(OC)c3)ccc21	6.51µM*	-0.1%	u	23.8%	0.6%	u
Cc1cccc(N2CCN(S(=O)(=O)c3ccc4c(c3)CCCN4C(=O)C3CCC3)CC2)c1C	-6.6%	-0.2%	5.0%	-12.7%	6.0%	13.9%
O=c1[nH]c2ccsc2c(=O)n1CCO	-3.6%	0.2%	24.1%	13.8%	1.2%	1.1%
CCN(CC)S(=O)(=O)c1cccc(C(=O)Nc2nc3cc4c(cc3s2)OCCO4)c1	1.8%	-18.3%	0.9%	11.6µM*	1.6%	-4.6%
COc1ccc(NS(=O)(=O)c2cc(NC(=O)c3ccc(Cl)cc3)ccc2N2CCOCC2)cc1	1.46µM*	-1.1%	-37.6%	9.2µM*	-14.4%	2.31µM*
C=CCn1c(NC(=O)c2ccccc2Cl)c(C#N)c2nc3ccccc3nc21	18.4µM*	-6.5%	9.0%	u	4.7%	16.4µM*
N#CCCN(Cc1ccccc1)S(=O)(=O)c1cccs1	0.0%	-2.6%	14.1%	10.1%	7.5%	1.2%
COCCNC(=O)CN(C(=O)CCC(=O)Nc1ccccn1)c1cc(C)ccc1C	13.5%	-2.5%	0.3%	-0.2%	x	u
COc1ccc(NS(=O)(=O)c2cc(NC(=O)c3cccnc3Cl)ccc2N2CCCC2)cc1	-5.2%	-4.6%	3.3%	-10.9%	-4.2%	u
Cc1ccc(S(=O)(=O)Nc2nc3ccccc3nc2Nc2cccc(S(=O)(=O)N3CCCC3)c2)cc1	u	-20.0%	1.7%	20.6µM*	0.2%	20.6µM*
